T1: RBFOX1 RRM (Homo sapiens, UniProt Q9NWB1 109-208)
T1 sequence: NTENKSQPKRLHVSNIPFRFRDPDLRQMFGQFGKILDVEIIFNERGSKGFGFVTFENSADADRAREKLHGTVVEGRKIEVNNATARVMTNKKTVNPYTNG

B1: GGGGCCC (DNA:RNA)
RNA: GGGAGACCGGAAUUCAGAUUGUCCGGGGCCCUUAAAUCCCGUCGUAGCCACCA
DNA 1: CAATCTGAATTCCGGTCTCCC
DNA 2: TGGTGGCTACGACGGGATT
B2: GGGCCUG (DNA:RNA)
RNA: B1 RNA with G28C, C30U, C31G
DNA 1: CAATCTGAATTCCGGTCTCCC
DNA 2: TGGTGGCTACGACGGGATT
B3: CGGCCUG (DNA:RNA)
RNA: B1 RNA with G25C, G28C, C30U, C31G
DNA 1: CAATCTGAATTCCGGTCTCCC
DNA 2: TGGTGGCTACGACGGGATT
B4: CGGGCCG (DNA:RNA)
RNA: B1 RNA with G25C, C31G
DNA 1: CAATCTGAATTCCGGTCTCCC
DNA 2: TGGTGGCTACGACGGGATT
B5: GGGCCGU (DNA:RNA)
RNA: B1 RNA with G28C, C30G, C31U
DNA 1: CAATCTGAATTCCGGTCTCCC
DNA 2: TGGTGGCTACGACGGGATT
B6: GGGCCCU (DNA:RNA)
RNA: B1 RNA with G28C, C31U
DNA 1: CAATCTGAATTCCGGTCTCCC
DNA 2: TGGTGGCTACGACGGGATT
B7: GGGGGCC (DNA:RNA)
RNA: B1 RNA with C29G
DNA 1: CAATCTGAATTCCGGTCTCCC
DNA 2: TGGTGGCTACGACGGGATT
B8: GGGGCCG (DNA:RNA)
RNA: B1 RNA with C31G
DNA 1: CAATCTGAATTCCGGTCTCCC
DNA 2: TGGTGGCTACGACGGGATT
B9: CGGGCCC (DNA:RNA)
RNA: B1 RNA with G25C
DNA 1: CAATCTGAATTCCGGTCTCCC
DNA 2: TGGTGGCTACGACGGGATT
B10: CACCUAU (DNA:RNA)
RNA: GGGAGACCGGAAUUCAGAUUGUCCCACCUAUUUAAAUCCCGUCGUAGCCACCA
DNA 1: CAATCTGAATTCCGGTCTCCC
DNA 2: TGGTGGCTACGACGGGATT
B11: AAGUACA (DNA:RNA)
RNA: B1 RNA with G25A, G26A, G28U, C29A, C31A
DNA 1: CAATCTGAATTCCGGTCTCCC
DNA 2: TGGTGGCTACGACGGGATT
B12: UGCGGAA (DNA:RNA)
RNA: B10 RNA with C25U, A26G, C28G, U29G, U31A
DNA 1: CAATCTGAATTCCGGTCTCCC
DNA 2: TGGTGGCTACGACGGGATT
B13: UCAUCGU (DNA:RNA)
RNA: B10 RNA with C25U, A26C, C27A, C28U, U29C, A30G
DNA 1: CAATCTGAATTCCGGTCTCCC
DNA 2: TGGTGGCTACGACGGGATT
B14: AUAAGUU (DNA:RNA)
RNA: B10 RNA with C25A, A26U, C27A, C28A, U29G, A30U
DNA 1: CAATCTGAATTCCGGTCTCCC
DNA 2: TGGTGGCTACGACGGGATT
B15: UGAGCCA (DNA:RNA)
RNA: B1 RNA with G25U, G27A, C31A
DNA 1: CAATCTGAATTCCGGTCTCCC
DNA 2: TGGTGGCTACGACGGGATT
B16: ACAUCCA (DNA:RNA)
RNA: B1 RNA with G25A, G26C, G27A, G28U, C31A
DNA 1: CAATCTGAATTCCGGTCTCCC
DNA 2: TGGTGGCTACGACGGGATT
B17: UUUGAUA (DNA:RNA)
RNA: B1 RNA with G25U, G26U, G27U, C29A, C30U, C31A
DNA 1: CAATCTGAATTCCGGTCTCCC
DNA 2: TGGTGGCTACGACGGGATT
B18: CAGACUG (DNA:RNA)
RNA: B10 RNA with C27G, C28A, U29C, A30U, U31G
DNA 1: CAATCTGAATTCCGGTCTCCC
DNA 2: TGGTGGCTACGACGGGATT
B19: GGACUGU (DNA:RNA)
RNA: B10 RNA with C25G, A26G, C27A, A30G
DNA 1: CAATCTGAATTCCGGTCTCCC
DNA 2: TGGTGGCTACGACGGGATT
B20: UGGAGAC (DNA:RNA)
RNA: B1 RNA with G25U, G28A, C29G, C30A
DNA 1: CAATCTGAATTCCGGTCTCCC
DNA 2: TGGTGGCTACGACGGGATT
B21: AGGACUG (DNA:RNA)
RNA: B1 RNA with G25A, G28A, C30U, C31G
DNA 1: CAATCTGAATTCCGGTCTCCC
DNA 2: TGGTGGCTACGACGGGATT
B22: GGGACUG (DNA:RNA)
RNA: B1 RNA with G28A, C30U, C31G
DNA 1: CAATCTGAATTCCGGTCTCCC
DNA 2: TGGTGGCTACGACGGGATT
B23: GGGACCG (DNA:RNA)
RNA: B1 RNA with G28A, C31G
DNA 1: CAATCTGAATTCCGGTCTCCC
DNA 2: TGGTGGCTACGACGGGATT
B24: UGUGGAC (DNA:RNA)
RNA: B1 RNA with G25U, G27U, C29G, C30A
DNA 1: CAATCTGAATTCCGGTCTCCC
DNA 2: TGGTGGCTACGACGGGATT
B25: CGGACUG (DNA:RNA)
RNA: B1 RNA with G25C, G28A, C30U, C31G
DNA 1: CAATCTGAATTCCGGTCTCCC
DNA 2: TGGTGGCTACGACGGGATT
B26: UGGACUG (DNA:RNA)
RNA: B1 RNA with G25U, G28A, C30U, C31G
DNA 1: CAATCTGAATTCCGGTCTCCC
DNA 2: TGGTGGCTACGACGGGATT
B27: CCUGGCU (DNA:RNA)
RNA: B10 RNA with A26C, C27U, C28G, U29G, A30C
DNA 1: CAATCTGAATTCCGGTCTCCC
DNA 2: TGGTGGCTACGACGGGATT
B28: AGGUGAU (DNA:RNA)
RNA: B10 RNA with C25A, A26G, C27G, C28U, U29G
DNA 1: CAATCTGAATTCCGGTCTCCC
DNA 2: TGGTGGCTACGACGGGATT
B29: UUCGAUU (DNA:RNA)
RNA: B10 RNA with C25U, A26U, C28G, U29A, A30U
DNA 1: CAATCTGAATTCCGGTCTCCC
DNA 2: TGGTGGCTACGACGGGATT
B30: GUUUGCU (DNA:RNA)
RNA: B1 RNA with G26U, G27U, G28U, C29G, C31U
DNA 1: CAATCTGAATTCCGGTCTCCC
DNA 2: TGGTGGCTACGACGGGATT
B31: AACGCCU (DNA:RNA)
RNA: B10 RNA with C25A, C28G, U29C, A30C
DNA 1: CAATCTGAATTCCGGTCTCCC
DNA 2: TGGTGGCTACGACGGGATT

Changes are numbered by the printed parent chain; changes in the protein carry UniProt numbers. Whole data set: some 16,000 sequences, median “ka relative to ugcaugu” near 0.0091, cut for the highest 2% near 0.032. The full list was thinned out, with the highest values kept by preference.

In this assay the target is T1, RBFOX1 RRM. Put plainly: EMSA; HiTS-Eq, 1 nM pool, 10 min; buffer printed only for the single-RNA assays: 10 mM Tris pH 7.5, 150 mM NaCl, 3.4 mM EDTA, 0.001% NP-40, 30 C. The settings on record: tags: His6 N-terminal (pET28a); label: 5' 32P. The essentials:
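Relative association constants, normalised to the cognate motif, were derived by comparing read counts of each RNA species with those of the control reaction. The RNA sequenced was the free fraction, separated by 8% native PAGE after a 10 min equilibration in 50 µL of 1 nM 5′-radiolabelled RNA (7 randomized nucleotides) with increasing concentrations of purified wild-type or mutant RbFox RRM.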
For orientation: A gel shift assay detects complexes by their altered migration in electrophoresis.
As for B1, the binding signal was 0.0409 KA relative to UGCAUGU. The same measure for B2: 0.0377 KA relative to UGCAUGU; for B3: 0.0257 KA relative to UGCAUGU; for B4: 0.0351 KA relative to UGCAUGU. The same measure for B5: 0.0153 KA relative to UGCAUGU; for B6: 0.00615 KA relative to UGCAUGU; for B7: 0.0256 KA relative to UGCAUGU.

With B8, the binding signal is 0.027 KA relative to UGCAUGU. The same measure for B9: 0.0176 KA relative to UGCAUGU. As to B10, the binding signal is 0.000316 KA relative to UGCAUGU.

As to B11, the binding signal was 0.00261 KA relative to UGCAUGU.

Regarding B12, the binding signal is 0.0165 KA relative to UGCAUGU.

B13: the binding signal is 0.0124 KA relative to UGCAUGU. Take B14: the binding signal was 0.00282 KA relative to UGCAUGU. As for B15, the binding signal was 0.00784 KA relative to UGCAUGU.

Turning to B16, the binding signal was 0.000399 KA relative to UGCAUGU. For the molecule B17, the binding signal is 0.0145 KA relative to UGCAUGU. For the molecule B18, the binding signal was 0.0132 KA relative to UGCAUGU. With B19, the binding signal was 0.0223 KA relative to UGCAUGU.

In the case of B20, the binding signal was 0.007 KA relative to UGCAUGU. Consider B21, for which the binding signal was 0.0275 KA relative to UGCAUGU. As to B22, the binding signal was 0.0322 KA relative to UGCAUGU. The same measure for B23: 0.0273 KA relative to UGCAUGU; for B24: 0.00524 KA relative to UGCAUGU. Consider B25, for which the binding signal was 0.0352 KA relative to UGCAUGU. The same measure for B26: 0.0448 KA relative to UGCAUGU; for B27: 0.0127 KA relative to UGCAUGU; for B28: 0.0113 KA relative to UGCAUGU. The same measure for B29: 0.00889 KA relative to UGCAUGU.

In the case of B30, the binding signal was 0.0286 KA relative to UGCAUGU.

Consider B31, for which the binding signal is 0.00525 KA relative to UGCAUGU.

Values taken from publication PMC9911399, “Two distinct binding modes provide the RNA-binding protein RbFox with extraordinary sequence specificity”.
